Consider 35 compounds from PubChem BioAssay (NCI).

The panel holds about 83,000 compounds, 20% with a hit somewhere; the sample as a whole holds those more often.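 The test compound was applied at a single concentration to cells in 96-well plates for 48 hours, and percent growth was recorded.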 Activity calls are given as the source filed them. Rule for the calls: active = growth percent below 10; inactive = the rest.

One assay has as its system IGROV1 ovarian. The assay is described as follows: NCI-60 one-dose screen, 48 h (100 = growth as untreated, 0 = no growth, -100 = all killed). As to conditions: 10 µM unless noted.
As for `CCNCc1ccc(O)c2ncccc12`, the growth is 46% (inactive).

Regarding `CC(C)c1ccc(C(=O)Nc2sc3cc(O)ccc3c2C#N)cc1`, the growth was 31.1% (inactive).

On to `CCOC(=O)c1c(NC(=O)CSc2n[nH]c3nc4ccccc4n23)sc(CC)c1C`, for which the growth was 20.4% (inactive).

For the compound `COc1cccc(/C=C/C(=O)c2cc3c(N)c(C(=O)Nc4cccc(Cl)c4C)sc3nc2C)c1`, the growth is -18.7% (active).

Turning to `Cc1nn(-c2ccccc2)c(N2CCCCC2)c1/C=N/NC(=O)Cn1c(=O)sc2ccccc21`, the growth was 67.2% (inactive).

As to `COC(=O)Cc1nc(C#N)c(N(C)C)o1`, the growth is 103% (inactive).

Take `N=C(N)c1ccc(-c2ccc(-c3ccc(Cl)cc3Cl)s2)cc1F`: the growth is -88.4% (active).

Regarding `C/C(C=O)=C\c1ccc2c(c1)OCO2`, the growth was 116% (inactive).

Regarding `Cc1ccc(/C=C(\C#N)C(=O)Nc2ncc(Cc3cc(Cl)ccc3Cl)s2)o1`, the growth is 71.7% (inactive).

Consider `C[C@@H]1CC[C@@]2(OC1)O[C@H]1C[C@H]3[C@@H]4CC=C5C[C@@H](O[C@@H]6O[C@H](CO)[C@@H](O[C@@H]7O[C@@H](CO)[C@H](O)[C@H]7O)[C@H](O)[C@H]6O[C@@H]6O[C@@H](C)[C@H](O)[C@@H](O)[C@H]6O)CC[C@]5(C)[C@H]4CC[C@]3(C)[C@H]1[C@@H]2C`, for which the growth is -84.2% (active).

For the compound `CCOC(=O)c1cn2ncnc(Oc3ccc(NC(=O)NC4CC4)c(F)c3)c2c1C`, the growth was 99.3% (inactive).

In another assay the test system is OVCAR-3 ovarian. The description is as above. To be noted: 10 µM unless noted.
In the case of `CC1(C)CC[C@]2(C(=O)N3CCOCC3)CC[C@]3(C)C(=CC[C@@H]4[C@@]5(C)C/C(=C/c6ccncc6)C(=O)C(C)(C)[C@@H]5CC[C@]43C)[C@@H]2C1`, the growth was 16.1% (inactive).

On to `O=C(Nc1cccnc1Nc1ccc(Cl)cc1)c1cn(Cc2ccc(F)cc2)nn1`, for which the growth was 107% (inactive).

In the case of `C=C1C(=O)O[C@H]2[C@H]1CC/C(CNC(=O)c1cc3ccccc3[nH]1)=C\CC[C@@]1(C)O[C@@H]21`, the growth was -93.8% (active).

As for `C=CCN=C(N)SCCCCCCSC(N)=NCC=C`, the growth was 95.9% (inactive).

`CNC(=O)c1c(NC(=O)c2ccc(C(C)(C)C)cc2)sc2c(CN(C)C)c(O)ccc12`: the growth was 32.7% (inactive).

Consider `COc1ccc(C/C(C)=C(\c2ccc(O)cc2)c2ccc(OCCN3CCCC3)cc2)cc1`, for which the growth is 108% (inactive).

Turning to `S=c1ssnc1-c1cccs1`, the growth was 78.9% (inactive).

Turning to `COc1cc(/C=C/c2cc(/C=C/c3ccc(O)c(OC)c3)n(C(=O)Nc3ccc(F)cc3)n2)ccc1O`, the growth is 3.89% (active).

As to `COc1cc2c3c(n(CCCCNCCCn4c5c(c6cc(OC)c(OC)cc6c4=O)C(=O)c4cc6c(cc4-5)OCO6)c(=O)c2cc1OC)-c1cc2c(cc1C3=O)OCO2`, the growth is 98.7% (inactive).

In the case of `COc1cc(-c2cc(-c3ccc(Nc4ncnc5cc(Cl)ccc45)cc3)nc(N3CCN(C)CC3)n2)cc(OC)c1OC`, the growth is 105% (inactive).

Regarding `COc1cc(C(=O)/C=C/c2ccc(N3CCN(C)CC3)cc2)cc(OC)c1OC`, the growth was 98.6% (inactive).

Turning to `Cc1ccc2[nH]c(=O)c3c(c2c1)OC(N)=C(C#N)C31C(=O)c2cccc3cccc1c23` (stereo not given), the growth was 101% (inactive).

For `Cn1c(=O)c2c(nc(NC3=NS(=O)(=O)c4ccccc43)n2Cc2ccccc2)n(C)c1=O`, the growth is 110% (inactive).

As for `COc1ccc(C/C(C)=C(/c2ccc(OCCN3CCCCCC3)cc2)c2ccc(OC(=O)NCc3ccccc3)cc2)cc1`, the growth is 75.1% (inactive).

Turning to `Cn1cc(-c2csc(-c3cn(C(=O)OC(C)(C)C)c4ccccc34)n2)c2ccnc(Cl)c21`, the growth is 61.3% (inactive).

As to `CCN(C(=O)N1CCN(c2cc3c(cc2F)c(=O)c(C(=O)O)cn3C2CC2)CC1)c1nc(-c2ccc(C)cc2)cs1`, the growth is 9.01% (active).

For `COC(=O)c1nc(-c2ccccc2)oc1S(=O)(=O)N1CCC(C(N)=O)CC1`, the growth is 16.2% (inactive).

As for `CCCCSCC(=O)c1ccccc1`, the growth was 99.3% (inactive).

With `Cc1ccc(Nc2nc(-c3ccc(F)cc3)c(C#N)c(=O)n2C)cc1`, the growth was 61.5% (inactive).

Regarding `COc1cccc(OC)c1Oc1c(-c2nc3ccccc3s2)c(C)nn1-c1ccccc1`, the growth is 89.6% (inactive).

Consider `Cc1ccccc1CNc1c2ccccc2nc2ccccc12`, for which the growth was 31.3% (inactive).

Take `COc1ccc2nc3ccccc3c(NCc3ccc(F)cc3)c2c1`: the growth was 31.2% (inactive).

`O=C1NC(=O)c2c1c1c3ccccc3[nH]c1c1oc3cc(Br)ccc3c21`: the growth is 89.9% (inactive).

Consider `COc1ccc(-c2nnc(SCC(=O)Nc3ccc(/C(C)=N\O)cc3)n2-c2ccccc2)cc1OC`, for which the growth is 82% (inactive).
